Assay results reported in PubChem BioAssay (NCATS).
Inconclusive results are not listed. Entries that show only a call come without a potency. Active and inactive are the calls of the source. Calls come from the whole dose curve; as a rule, active = well fitted inhibition curve with a large enough effect; inconclusive = small, poorly fitted or top-dose-only effect; inactive = no such curve, though single readings can be large or run the other way.

Experiment: NS1 protein of Zika virus - qHTS assay to identify small molecule inhibitors in human HEK 293 cells (AID 1347053); note: nearly all actives have a fitted effect of over 55% in size
Conditions: HEK293 ZIKV MR766 infection, NS1 TR-FRET, 24 h; series mostly up to 46.1 µM
Text: National Center for Advancing Translational Sciences [NCATS]
Johns Hopkins University School of Medicine
The non-structural 1 (NS1) protein of zika virus is known to associate with the viral replication complex. This cell-based TR-FRET ZIKV NS-1 assay measures the increased NS-1 protein in human HEK 293 cells after a 24-hour Zika virus infection by a TR-FRET assay readout. A decrease in the Time-resolved fluorescence energy transfer (TR-FRET) signal in this assay by small molecule treatment indicates an inhibitory effect of the small molecule on the expression of Zika virus NS1 correlating with Zika virus replication.
HEK 293 cells were cultured in EMEM (ATCC, Cat. # 30-2003) medium with 10% fetal bovine serum (GE healthcare Life Sciences, Cat. # SH30071.03), and 1% Pen/Strep (Gibco, Cat. # 15140-122). Cells were seeded in the assay plate and incubated at 37 C with 5% CO2 for 20 hours. Compounds were added to cells and incubated for one hour before addition of ZIKV MR766 strain solution to cells (MOI = 0.5). After an incubation at 37 C for 24 hours, the reagent mixture of TR-FRET ZIKV NS1 assay using two anti-ZIKV NS1 antibodies was added to assay plates. The TR-FRET signals in assay plates were measured using an Envision plate reader (PerkinElmer). Data were normalized by using the cell-containing wells without ZIKV as a negative control (0% NS-1) and wells containing ZIKV infected cells as a positive control (100% NS-1 level).

Structure (SMILES)	Potency
O=C(O)c1cccnc1C(=O)O	inactive
Nc1nc2c(cnn2CCc2ccccc2)c2nc(-c3ccco3)nn12	inactive
O=c1ccn([C@@H]2O[C@H](COP(=O)(O)OP(=O)(O)O)[C@@H](O)[C@H]2O)c(=O)[nH]1	inactive
CSC(=N)N	inactive
CCOC(=O)C12CC1/C(=N/O)c1ccccc1O2 (stereo not given)	inactive
Brc1c(Br)c(Br)c2[nH]cnc2c1Br	inactive
CCCn1c(=O)c(C)cn2nc(N)nc12	inactive
N#C/C(=C\c1ccc(O)c(O)c1)C(=O)NCCCNC(=O)/C(C#N)=C/c1ccc(O)c(O)c1	inactive
CCC(=O)N1CCN(C(=O)c2ccccc2)CC1	inactive
CCCCCC[C@@H]([C@@H](C)O)n1cnc2c(N)ncnc21	inactive
NC(=Nc1ccccc1)NC(=O)c1nc(Cl)c(N)nc1N	inactive
N[C@@H](Cc1ccc(O)c(I)c1)C(=O)O	inactive
Cn1c(=O)c2[nH]c(-c3ccc(S(=O)(=O)O)cc3)nc2n(C)c1=O	inactive
CC(=O)/C(C)=N/O	inactive
Nc1ncnc2c1c(-c1ccc(Oc3ccccc3)cc1)cn2C1CCCC1	inactive
O=c1ccc2c(OCCCCc3ccccc3)c3ccoc3cc2o1	inactive
CC1CNCCN1S(=O)(=O)c1cccc2cnccc12 (stereo not given)	inactive
COc1cc([C@@H]2c3cc4c(cc3[C@H](O)C3COC(=O)[C@@H]32)OCO4)cc(OC)c1OC (stereo not given in full)	inactive
N#Cc1cc([N+](=O)[O-])c2sc(C(N)=O)[n+]([O-])c2c1	inactive
CNc1ncnc2c1ncn2[C@H]1C[C@H](OP(=O)(O)O)[C@@H](COP(=O)(O)O)O1	inactive

Structure (SMILES)	Potency
Cc1ccccc1/C=C/C1=NCCN1	inactive
CCCCCCCCCCC/C=C\C(C)(C)/C=C\CCCC(=O)O	inactive
CCCCCCCCCCCCCCCCCCOC[C@H](COP(=O)([O-])OCC[N+](C)(C)C)OC	inactive
CN1Cc2sccc2C(c2ccc(O)c(O)c2)C1 (stereo not given)	inactive
COc1ccc2c(c1)c(CC(=O)O)c(C)n2C(=O)c1ccccc1	inactive
N=C(N)c1ccccc1	inactive
COc1ccccc1N1CCN(CCCCNC(=O)c2ccc3ccccc3c2)CC1	inactive
NCCCCN=C(N)N	inactive
c1ccc2nc(C3=NCCN3)ccc2c1	inactive
C=C1C[C@@]23CC[C@H]4[C@@](C)(CCC[C@@]4(C)C(=O)OC4OC(CO)C(O)C(O)C4O)[C@@H]2CC[C@]1(OC1OC(CO)C(O)C(O)C1OC1OC(CO)C(O)C(O)C1O)C3 (stereo not given in full)	inactive
C[C@]12C=CC(=O)C=C1CC[C@@H]1C2=CC[C@]2(C)[C@@H](C(=O)CN3CCN(c4cc(N5CCCC5)nc(N5CCCC5)n4)CC3)CC[C@@H]12	inactive
CC(C)C[C@H](NC(=O)[C@H](O)[C@H](N)Cc1ccccc1)C(=O)O	inactive
CC(C)(C)c1cc(/C=C(\C#N)C(N)=S)cc(C(C)(C)C)c1O	inactive
CCCCOc1cc(CC2CNC(=O)N2)ccc1OC (stereo not given)	inactive
Nc1ccc2c3c(cccc13)C(=O)NC2=O	inactive
N[C@@H](CS(=O)O)C(=O)O	inactive
CNCCc1cnc(CCC(c2ccccc2)c2ccccc2)[nH]1	inactive
C/C(=C\c1ccc(C(=O)O)cc1)c1ccc2c(c1)C(C)(C)CCC2(C)C	inactive
N#Cc1cc2nc(O)c(O)nc2cc1[N+](=O)[O-]	inactive
COc1ccccc1N1CCN(CCCCN2C(=O)c3ccccc3C2=O)CC1	inactive
